# Measurements from publication PMC4336329 (PLoS ONE, 2015).
# Screen size: about 310,000 compounds; about 14,000 (4.5%) showed an effect of 50% or more. Effects have a minus sign here. Shown is part of a subset that was picked to be rich in strong results.
# Biological target: human ether-à-go-go-related gene (hERG) potassium channel (human, UniProt Q12809)
# Test: primary screen, population patch clamp on CHO cells stably expressing hERG; higher = less effect of the substance
# 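Also: peak tail current of the secondary pulse compared with the same well before compound.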
# Sequence of human ether-à-go-go-related gene (hERG) potassium channel (Q12809 whole entry, looked up): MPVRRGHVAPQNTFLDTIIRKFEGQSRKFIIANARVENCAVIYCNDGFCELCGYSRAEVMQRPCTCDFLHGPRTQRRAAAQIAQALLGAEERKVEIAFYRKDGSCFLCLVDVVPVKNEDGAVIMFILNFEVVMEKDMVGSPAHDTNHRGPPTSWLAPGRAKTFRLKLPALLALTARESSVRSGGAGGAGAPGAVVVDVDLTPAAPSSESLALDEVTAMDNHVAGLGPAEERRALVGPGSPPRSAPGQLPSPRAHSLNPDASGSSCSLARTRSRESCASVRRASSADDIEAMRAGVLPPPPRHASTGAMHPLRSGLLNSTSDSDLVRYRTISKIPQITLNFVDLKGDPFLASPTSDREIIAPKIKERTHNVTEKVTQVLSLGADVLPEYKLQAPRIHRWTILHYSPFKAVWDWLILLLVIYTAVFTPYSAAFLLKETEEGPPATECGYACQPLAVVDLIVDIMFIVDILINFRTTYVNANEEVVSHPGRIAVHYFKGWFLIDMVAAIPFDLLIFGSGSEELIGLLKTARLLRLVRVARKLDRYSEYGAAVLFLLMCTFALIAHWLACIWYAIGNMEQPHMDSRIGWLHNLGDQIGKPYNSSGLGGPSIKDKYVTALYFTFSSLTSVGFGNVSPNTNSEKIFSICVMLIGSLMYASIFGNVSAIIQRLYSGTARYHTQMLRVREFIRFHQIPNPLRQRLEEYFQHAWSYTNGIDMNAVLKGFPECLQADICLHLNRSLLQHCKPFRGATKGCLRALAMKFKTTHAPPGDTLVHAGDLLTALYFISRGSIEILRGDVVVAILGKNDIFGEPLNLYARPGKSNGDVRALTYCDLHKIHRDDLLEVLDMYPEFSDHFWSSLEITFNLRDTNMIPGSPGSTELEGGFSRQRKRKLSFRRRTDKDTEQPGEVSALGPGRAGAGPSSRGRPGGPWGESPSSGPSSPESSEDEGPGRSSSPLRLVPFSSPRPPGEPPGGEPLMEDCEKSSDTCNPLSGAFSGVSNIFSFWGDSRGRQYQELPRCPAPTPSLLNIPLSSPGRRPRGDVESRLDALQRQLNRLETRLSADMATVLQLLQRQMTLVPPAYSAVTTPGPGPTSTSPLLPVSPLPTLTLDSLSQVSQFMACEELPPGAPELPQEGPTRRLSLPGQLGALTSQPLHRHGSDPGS
row,Compound,"hERG current change (%, negative = inhibition) at 10uM"
1,Fc1ccccc1COc1ccc(/C=N/n2cnnc2)cc1,-12.2%
2,COc1ccc(/C=C(\NC(=O)c2ccc(Cl)cc2)C(=O)NCCCn2ccnc2)cc1OC,13.9%
3,O=C1Nc2ccccc2N(O)N1c1ccc(S(=O)(=O)N2CCCCCC2)cc1,1.75%
4,CC1CCc2sc(C(=O)N3CCC(C(N)=O)CC3)cc2C1 (stereo not drawn),5.36%
5,C/C=C/c1ccc(OCC(=O)Nc2ccncc2)c(OC)c1,-14.9%
6,C=CCSc1nnc(-c2sc(-c3ccccc3)nc2C)n1C,-33.6%
7,Cc1ccc(N(C(=O)CNC(=O)c2ccco2)C(C(=O)NC2CCCC2)c2ccncc2)c(C)c1 (stereo not drawn),14.6%
8,CCN(CC)CCn1c2ccc(F)cc2c2nc(C)sc21.Cl,-54.3%
9,CCCCN(C(=O)c1ccc(S(=O)(=O)N2CCC(C)CC2)cc1)C1CCS(=O)(=O)C1 (stereo not drawn),-53.2%
10,Cc1ccc2oc(=O)c3cc(C(=O)NCCCN4CCc5ccccc5C4)sc3c2c1,-6.63%
11,O=C(CN1CCN(CCO)CC1)Nc1ccc(Cl)cc1C(=O)c1ccccc1,-72.8%
12,COc1ccc(Cl)cc1NC(=O)NCC1CCN(C(=O)OC(C)(C)C)CC1,4.67%
13,O=C1N=C(N2CCCC2)S/C1=C\c1ccccc1,15.2%
14,CC(=O)N1CCC(=NNc2ccnc3cc(Cl)ccc23)CC1,-22.2%
15,COc1ccc(C(=O)N(C)Cc2ccccc2)cc1Br,-8.29%
16,COc1cc(/C=C2\C(=O)N(CCC#N)N=C2C)ccc1OCC(=O)Nc1ccccc1,-7.3%
17,O=C(c1ccccc1)N1CCN(C(=O)c2ccc(OC(F)(F)F)cc2)CC1,-62.8%
18,CCCCN(C)CCNC(=O)CCn1nc(-c2ccc(Cl)cc2)ccc1=O,-67.1%
19,O=C(CSc1nc2ccccc2o1)NC1CCCC1,16.5%
20,O=C1C2CCCN2C(=O)N1CCCCN1CCN(c2ccc(F)cc2)CC1 (stereo not drawn),-43.2%
21,O=C(COC(=O)c1cccnc1Nc1ccccc1F)NC1CC1,-0.164%

row,Compound,"hERG current change (%, negative = inhibition) at 10uM"
1,Cn1c(=O)[nH]c2nncnc2c1=O,-13%
2,CCOC(=O)C1(CCc2ccccc2)CCN(CC(O)CO)CC1 (stereo not drawn),-40.3%
3,COc1ccc(/C=C(\NC(=O)c2ccc(C)cc2)C(=O)NCCCn2ccnc2)cc1,-86.4%
4,CCN(CC(=O)Nc1c(F)cccc1F)C(=O)c1cc([N+](=O)[O-])ccc1N1CCCCC1,-10.6%
5,CC(=O)Nc1ccc(N2CCc3c(C)c(C#N)c4nc5ccccc5n4c32)cc1,8.55%
6,O=C(NCCCNC(=O)c1ccc(Cl)cc1Cl)c1ccccn1,-2.08%
7,CN(C)S(=O)(=O)c1ccc(N2CCCC2)c(C(=O)NNC(=O)COc2ccccc2Cl)c1,-30.3%
8,COc1ccc(Br)cc1CN1CCN(Cc2c[nH]c3ccccc23)CC1.O=C(O)C(=O)O,-29.2%
9,Cc1cc(N2CCN(C(c3ccccc3)c3ccccc3)CC2)n2ncnc2n1,-5.7%
10,COc1ccc(Cl)cc1NC(=S)N(Cc1cccnc1)Cc1ccco1,-73.8%
11,COc1ccc(C(=O)N/C(=C\c2ccccc2)C(=O)NCCCn2ccnc2)cc1,-55.8%
12,Cc1ccc(S(=O)(=O)N2CCOCC2)cc1NC(=O)CSc1ncccn1,-4.68%
13,Cc1cc(=O)c2cc(C(=O)c3ccccc3)ccc2[nH]1,-4.4%
14,CC(C)CN1CCN(Cc2cccc3nccnc23)CC1CCO (stereo not drawn),-8.4%
15,CCOC(=O)c1c(NC(=O)CN2CCN(C(=O)c3ccco3)CC2)sc(C(N)=O)c1C,-20.1%
16,O=C(N/C(=C/c1cccc([N+](=O)[O-])c1)C(=O)N1CCCCCC1)c1ccco1,-28.2%
17,COc1ccc(CNC(=O)c2ccccc2SCC(=O)NCc2ccco2)cc1,-31.3%
18,C=C(C)c1cccc(C(C)(C)NC(=O)N2CCN(c3ncccn3)CC2)c1,0.0429%
19,O=C(Cn1cccc1C(=O)c1ccccc1)NCCCN1CCOCC1,13.4%
20,COc1ccc(/C=N\NC(=O)c2ccccc2)cc1COc1ccccc1,20.6%
21,N#CCC(=O)Nc1ccc(C(=O)N2CCN(c3ccccn3)CC2)cc1,18.4%
